From PubChem BioAssay
RAD54 inh: blocks human RAD54 Holliday junction branch migration. 360,000 compounds, 0.14% hits. inhibition, % at 10.4 µM. AID 602329. Q92698. FAM/BHQ fluorescence;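 active = mean normalized replicate activity at least 40 and at least half of replicates scoring 40 or more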;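 also: 0% = median of neutral control wells and 100% = median of positive control wells; inhibitors cause a drop in the FAM fluorescence signal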
RAD52 inh: blocks human RAD52 DNA annealing; 360,000 compounds, 0.46% hits; recombinant RAD52 DNA annealing, FRET fluorescence; P43351; inhibition, % at 18.7 µM; AID 651710;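 active = every replicate showing at least 50% inhibition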
PGC1a acetyl inh: PGC1a acetylation modulation, inhibitor mode. inhibition, % at 15.6 µM. 350,000 compounds, 0.17% hits. U2OS PGC1a acetylation, AlphaScreen anti-acetyl-lysine; with virally co-expressed GCN5 acetyltransferase;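 active = every replicate shows inhibition of at least 40%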;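 also: 0% = neutral control wells and 100% = positive control wells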
MLL AF4-AF9 inh: inhibitors of human MLL-AF4/AF9 interaction | P42568 | AlphaScreen, biotin-AF4 peptide binding to FLAG-AF9 | inhibition, % at 10 µM | 350,000 compounds, 0.47% hits | AID 651704;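 active = every replicate reaching a set inhibition limit, whatever the replicate mean, cut at about 25% in these data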;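 also: 0% = plate neutral control median and 100% = total signal loss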
ERAP1 HTS inh: ERAP1 (human) enzyme inhibition. recombinant ERAP1, Leu-AMC fluorescence, 60 min. inhibition, % at 10.7 µM. Q9NZ08. AID 652197. 340,000 compounds, 0.15% hits;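 active = mean replicate inhibition of at least 30%, or all replicates individually reaching that 30% level; inactive = mean below 30% and not every replicate reaching it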;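 also: 0% = neutral control wells and 100% = L-leucinethiol positive control wells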
Target sequence (Q9NZ08 whole entry, looked up): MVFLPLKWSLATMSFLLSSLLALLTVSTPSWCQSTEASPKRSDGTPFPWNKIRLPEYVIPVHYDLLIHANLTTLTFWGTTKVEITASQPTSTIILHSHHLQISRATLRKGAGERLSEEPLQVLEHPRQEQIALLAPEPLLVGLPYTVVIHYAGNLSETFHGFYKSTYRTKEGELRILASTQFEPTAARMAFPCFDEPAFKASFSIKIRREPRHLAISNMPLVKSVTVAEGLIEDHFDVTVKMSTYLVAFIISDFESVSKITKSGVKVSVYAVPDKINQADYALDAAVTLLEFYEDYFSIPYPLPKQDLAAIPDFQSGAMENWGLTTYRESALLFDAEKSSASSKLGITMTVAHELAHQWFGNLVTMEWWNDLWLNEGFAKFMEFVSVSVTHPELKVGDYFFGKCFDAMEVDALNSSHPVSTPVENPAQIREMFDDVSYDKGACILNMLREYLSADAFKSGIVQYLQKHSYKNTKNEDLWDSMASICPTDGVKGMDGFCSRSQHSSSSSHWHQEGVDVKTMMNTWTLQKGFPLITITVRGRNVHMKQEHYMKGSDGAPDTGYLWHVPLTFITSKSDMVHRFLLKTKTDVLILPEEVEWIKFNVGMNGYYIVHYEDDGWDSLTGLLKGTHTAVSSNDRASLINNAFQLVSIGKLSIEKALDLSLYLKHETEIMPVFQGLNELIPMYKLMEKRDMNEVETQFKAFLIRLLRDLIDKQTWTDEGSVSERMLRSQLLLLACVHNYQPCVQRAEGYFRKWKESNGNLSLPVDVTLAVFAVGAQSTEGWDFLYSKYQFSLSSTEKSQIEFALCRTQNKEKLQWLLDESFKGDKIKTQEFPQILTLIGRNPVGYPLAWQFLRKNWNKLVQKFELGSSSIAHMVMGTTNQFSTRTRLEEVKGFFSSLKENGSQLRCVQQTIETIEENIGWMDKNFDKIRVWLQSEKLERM
INS-1E GSIS act: primary screen for activators of insulin secretion dependent on glucose, INS-1E cells, GLuc reporter luminescence | 370,000 compounds, 0.61% hits | INS-1E GLuc reporter insulin secretion, 2-3 h | activation, % at 16.6 µM;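 active = lowest replicate activation of at least 40%, so every replicate reaches that level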;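 also: 0% = median of neutral control wells and 100% = median of IBMX positive control wells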
Active calls of the source: *; i = inactive; · = no result shown. Hits are enriched below; roughly 1.4% of the tested compounds scored in any of these assays.

SMILES	RAD54 inh	RAD52 inh	PGC1a acetyl inh	MLL AF4-AF9 inh	ERAP1 HTS inh	INS-1E GSIS act
COc1ccc(/C=C/C(=O)C23CC4CC(CC(C4)C2)C3)cc1CN1CCOCC1	·	-4.9	·	25.6*	-2.5	-11.3
CCOc1cccc2sc(=NC(=O)c3ccco3)n(CC(=O)OC)c12	·	-12.9	·	-5.4	0.1	-22.7
CO[C@@H](C(=O)N(C)C[C@@H]1OCc2ccccc2-c2c(n(C)c3ccccc23)C(=O)N([C@@H](C)CO)C[C@@H]1C)c1ccccc1	-3.2	9.5	9.1	0.7	3.1	4.1
COc1ccc(C2C3CCCCC3(O)CCN2C(=O)c2cccs2)cc1 (stereo not drawn)	-9.7	·	·	3.3	·	48.0*
C[C@@H]1CCCCO[C@@H](CN(C)C(=O)NC2CCCCC2)[C@@H](C)CN([C@H](C)CO)C(=O)c2cc(NC(=O)Nc3ccc4c(c3)OCO4)ccc2O1	8.4	7.8	-10.3	2.7	-0.4	21.8
C[C@H]1CN([C@@H](C)CO)C(=O)Cc2cc(NC(=O)CCCCCC(=O)Nc3ccccc3N)ccc2O[C@H]1CN(C)S(=O)(=O)c1ccc(Cl)cc1	·	·	-0.6	·	·	14.2
O=C(c1ccc(Cl)c([N+](=O)[O-])c1)N(Cc1ccco1)C1CCS(=O)(=O)C1 (stereo not drawn)	-7.5	-10.9	7.1	1.6	-1.0	43.2*
COc1ccc(-c2ccc3c(c2)[C@@H]2[C@@H](CCN2Cc2ccccc2F)[C@H](CO)N3)cc1	·	42.0	·	26.1*	0.8	15.5
COC(=O)N(C)C[C@H]1OCc2ccccc2-c2ccccc2C(=O)N([C@H](C)CO)C[C@@H]1C	·	·	·	·	·	27.5
CCS(=O)(=O)Nc1ccc(-c2cc(-c3ccccc3)c3cc(C)ccc3n2)cc1	·	·	·	·	·	109.5*
O=C(Cc1c(O)c2ccccc2oc1=O)c1ccc(F)cc1	-12.2	-9.1	-8.0	47.4*	0.0	-4.3
CN(C)c1ccc2nc3ccc(=O)cc-3sc2c1	-3.7	-81.7	-2.9	66.5*	1.0	·
Nc1ccc(S(=O)(=O)Nc2nccc(/C=C/c3cccc([N+](=O)[O-])c3)n2)cc1	3.4	-14.2	3.9	-2.0	1.0	69.6*
COc1ccc(OC)c(NC(=O)Nc2nc(C(N)CCc3ccccc3)cs2)c1 (stereo not drawn)	6.1	-20.6	-11.2	28.0*	-1.3	·
CC1(C(=O)NS(=O)(=O)c2ccc(C#N)cc2)CCN1C(=O)C1(c2ccccc2)CCCC1 (stereo not drawn)	9.1	-7.9	-21.2	-0.6	3.4	98.8*
CCC(=O)Nc1ccc2c(c1)OC[C@H](C)N(C(=O)Cc1ccccn1)C[C@H](C)[C@@H](OC)CN(C)C2=O	-1.3	-8.5	6.9	-2.5	3.3	-1.7
Cc1cc(C)c(NC(=O)CNC(=O)[C@@H]2CCCN2C(=O)c2cccs2)c(C)c1	3.3	-6.3	·	3.4	-5.8	7.2
CSCC[C@H](NC(=O)c1cccs1)c1nnc2ccccn12	-9.5	-5.3	8.6	-0.9	-5.5	2.2
CCc1ccc(-c2c(C)sc(NC(=O)C3CCC3)c2C#N)cc1	3.1	·	·	·	·	139.2*
CCCNC(=O)[C@@H]1[C@@H](CO)[C@@H]2Cn3c(ccc(-c4ccccc4OC)c3=O)[C@@H]2N1S(C)(=O)=O	·	0.5	·	-0.2	1.8	8.4
Cc1cccc(OCCC(=O)NNC(=O)Cn2nc(C)cc2C)c1	5.7	0.7	·	-1.1	-2.8	-13.9
O=C1c2cccnc2C(Nc2ccc(F)c(Cl)c2)N1Cc1cccs1 (stereo not drawn)	-3.4	5.2	·	3.7	1.4	66.2*
CCCNC(=O)C[C@@H]1C[C@@H]2c3cc(NC(=O)Cc4ccncc4)ccc3O[C@@H]2[C@H](CO)O1	-2.4	·	3.4	·	·	-5.1
CCCn1c(C)nc2c(c1=O)c1nc3ccccc3nc1n2CCC1=CCCCC1	6.3	·	1.4	·	·	60.7*
O=C(O)CSc1nnc(Cc2ccccc2)n1Cc1ccccc1	-1.0	·	4.7	·	·	56.6*
SMILES	RAD54 inh	RAD52 inh	PGC1a acetyl inh	MLL AF4-AF9 inh	ERAP1 HTS inh	INS-1E GSIS act
CCCNC(=O)Nc1ccc2c(c1)C(=O)N(C)[C@H]1CC[C@@H](CC(=O)O)O[C@@H]1CO2	-12.2	·	-7.9	·	·	1.0
CC(C)c1ccc(NC2CCCN(C(=O)c3cccnc3)C2)cc1 (stereo not drawn)	-8.5	-13.1	-0.2	3.8	-0.1	75.5*
CCc1nc2ccc(C(=O)NCCOc3ccc(OC)cc3)cn2c1N(C)Cc1ccc(N(C)C)cc1	3.8	-97.1	·	14.4	1.8	-44.0
Cc1noc(C)c1NC(=O)N(C)C[C@H]1Oc2ccc(NC(=O)CCC(F)(F)F)cc2CC(=O)N([C@H](C)CO)C[C@H]1C	1.5	9.3	13.0	-1.2	-2.2	6.3
C=CCOc1ccc(-c2nc3c(c(=O)[nH]c(=O)n3CCCC)n2C)cc1Br	12.9	-6.7	·	-6.1	-0.6	50.5*
COc1cccc(C(=O)Oc2cc3c4c(c2)C(C)=CC(C)(C)N4C(=O)C3=O)c1	9.8	3.9	10.9	26.2*	-1.3	2.6
